Values joined by “and” are separate entries in the source; they are usually repeats but may differ in a detail not shown here. Equal entries are not always repeated. Records with an inconclusive call do not appear. A call without a number means that no potency is given here. Active and inactive are the calls of the source. Calls follow the shape of the dose curve; as a rule, active = well fitted cell-killing curve with a large enough effect; inconclusive = small, poorly fitted or top-dose-only effect; inactive = flat fitted curve, though single readings scatter.
Potency is read from the fitted curve at half-maximal effect.

The experiment can be described thus: Cell Viability - LYMP2-009 (AID 968). Also: nearly all actives have a fitted effect of over 55% in size. Conditions: LYMP2-009 lymphoblastoid cell viability; series mostly up to 92.2 µM. From the text: NIH Chemical Genomics Center [NCGC]
NIH Molecular Libraries Screening Centers Network [MLSCN]
National Institutes of Environmental Health Sciences [NIEHS]
National Toxicology Program [NTP]
We have developed a 1536-well cell-based assay for quantitative high throughput screening (qHTS) against a number of cell lines to determine in vitro cytotoxicity of small molecules. This particular assay uses a human lymphoblastoid cell line (LYMP2-009) purchased from Coriell Institute for Medical Research.
NCGC Assay Protocol Summary:
The CellTiter-Glo luminescent cell viability assay (Promega) is a homogeneous method to measure the number of viable cells in culture. The end point readout of this assay is based on quantitation of intracellular ATP, an indicator of metabolic activity, using the luciferase reaction. Luciferase catalyzes the oxidation of beetle Luciferin to oxyluciferin and light in the presence of ATP. The luminescent signal is proportional to amount of ATP present.
Using the CellTiter-Glo luminescent cell viability assay, the amount of cellular ATP was measured in the lymphoblastoid cell line with complete culture medium following compound treatment for 24 hours. The assay was performed in opaque white Kalypsys 1536-well plates. In the screen, tetraoctylammonium bromide was used as positive control. Library compounds were measured for their ability to cause acute toxicity in the cell line, as reflected by a decrease in intracellular ATP levels, in a concentration-dependent manner. […] AC50 values were determined from concentration-response data modeled with the standard Hill equation.
qHTS protocol for CellTiter Glo lymphoblastoid cellular assay
[Step] [Parameter] [Value] [Description]
1. Reagent; 5 uL; 2500 lymphoblastoid cells/well
2. Time; 5 hr; 37 C incubation
4. Controls; 23 nL; Tetraoctylammonium bromide 6.4pM to 92 uM
5. Time; 24 hr; 37 C incubation
6. Reagent; 5 uL; CellTiter Glo reagent
7. Time; 30 min; Room Temperature
8. Detection; Luminescence; Viewlux plate reader
Keywords: cell viability, cytotoxicity, lymphoblastoid cell line, luminescence, NTPHTS, NTPHTS_NCGC, NIEHS, DSSTox, MLSMR, MLSCN, NIH Roadmap, qHTS, NCGC
As for `O=C(O)C(Cl)(Cl)Cl`, the Potency result is “inactive”.

As to `O=C1C=CC(=O)C=C1`, the Potency is 50.1 µM (active).

As for `COc1ccc2c(c1OC)C(=O)OC2C1c2cc3c(cc2CCN1C)OCO3` (stereo not given), the Potency entry was “inactive”.

Regarding `ClC=C(Cl)Cl`, the Potency result was “inactive”.

For the molecule `[O]=[Cd]`, the Potency entry was “inactive”.

For the molecule `C[C@H]1CC[C@@H]2[C@@H](C)[C@H]3[C@H](C[C@H]4[C@@H]5CC=C6CC(O[C@@H]7O[C@H](CO)[C@H](O)[C@H](O[C@@H]8O[C@H](CO)[C@@H](O)[C@H](O)[C@H]8O)[C@H]7O[C@H]7O[C@@H](C)[C@H](O)[C@@H](O)[C@H]7O)CC[C@]6(C)[C@H]5CC[C@]34C)N2C1` (stereo not given in full), the Potency was 39.8 µM (active).

As for `O=C/C=C/c1ccccc1`, the Potency result was “inactive”.

As to `O=C1CCO1`, the Potency result is “inactive”.

Regarding `[Cl-].[Cl-].[Hg+2]`, the Potency was 10 µM (active).

For the molecule `O=Cc1ccco1`, the Potency entry is “inactive”.

Consider `COC1=CC(=O)O[C@@H](/C=C/c2ccccc2)C1`, for which the Potency entry was “inactive”.

For the molecule `Clc1ccccc1Cl`, the Potency result was “inactive”.

As for `Oc1cc(Cl)c(Cl)cc1Cl`, the Potency entry is “inactive”.

Take `O=C1C2CC=CCC2C(=O)N1SC(Cl)(Cl)Cl` (stereo not given): the Potency is 6.31 µM (active) and 5.01 µM (active).

Consider `CCOC(=O)c1ccccc1C(=O)OCC`, for which the Potency entry is “inactive”.

For the molecule `O=[N+]([O-])c1ccc(F)c([N+](=O)[O-])c1`, the Potency entry is “inactive”.

As to `C[C@]12CCC(=O)C[C@@H]1CC[C@@H]1[C@@H]2CC[C@]2(C)[C@@H](O)CC[C@@H]12`, the Potency result was “inactive”.

With `CC(C)(C)c1cc(O)ccc1O`, the Potency was 50.1 µM (active).

Consider `NNC(N)=O`, for which the Potency entry is “inactive”.

Regarding `O=[N+]([O-])c1ccccc1`, the Potency result was “inactive”.

For the molecule `CCCCCCCCOC(=O)c1ccccc1C(=O)OCCCCCCCC`, the Potency result was “inactive”.

In the case of `S=C=S`, the Potency entry was “inactive”.

As to `O=CC=O`, the Potency entry is “inactive”.

With `C[C@H]1CCC[C@H](O)CCCCCc2cc(O)cc(O)c2C(=O)O1`, the Potency result is “inactive”.

Turning to `CC(C)CCON=O`, the Potency entry was “inactive”.

For `C=CCN=C=S`, the Potency result is “inactive”.

For the molecule `[O]=[Cr](=[O])([OH])[O][Cr](=[O])(=[O])[OH]`, the Potency is 10 µM (active) and 6.31 µM (active).

Consider `CC(C)Nc1ccc(Nc2ccccc2)cc1`, for which the Potency was 31.6 µM (active).

As to `ClC(Cl)(Cl)Cl`, the Potency result was “inactive”.

Consider `CCCCCl`, for which the Potency entry is “inactive”.

The values above are taken from PubChem BioAssay (NCATS).
